Data as given in PubChem BioAssay (NCATS).
Records with an inconclusive call do not appear. Where a call stands in place of a potency, no number is given. Calls of active or inactive are those of the source. The call rests on the fitted dose curve; in most records, active means well fitted curve in the direction sought with a large enough effect; inconclusive means small, poorly fitted or top-dose-only effect, or another doubt; inactive means no such curve, though single readings can be large; an effect the other way counts as inactive or inconclusive.

What was measured:
[1] = qHTS assay to identify small molecule inhibitors of chordoma cells - UCH-1 (AID 1259355); further: nearly all actives have a fitted effect of over 55% in size; on potency: series mostly up to about 46 µM
Procedure, shortened: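 800 cells/well, overnight attach; compounds pinned at 15 concs, then auranofin/camptothecin/doxorubicin/rubitecan/topotecan combo added; 48hr 37 C, 5% CO2; CellTiter-Glo, 30min RT, luminescence.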

[2] = qHTS assay to identify small molecule inhibitors of chordoma cells - UCH-2 (AID 1259356)
Potency means the concentration at half of the fitted maximal effect.

Row | Structure (SMILES) | Potency [1] | Potency [2]
1 | C=C1CC[C@H](O)CC1=C/C=C1\CCC[C@]2(C)[C@@H]([C@H](C)CCCC(C)(C)O)CC[C@@H]12 | inactive | –
2 | C=C1C(CCl)(CCl)C2(Cl)C(Cl)C(Cl)C1(Cl)C2(Cl)Cl (stereo not given) | inactive | inactive
3 | Cn1c(O)c(N=NC(N)=S)c2ccccc21 | inactive | inactive
4 | OC1OC[C@@H](O)[C@H](O)[C@@H]1O (stereo not given in full) | inactive | inactive
5 | C[C@H]1O[C@@H](O[C@H]2[C@@H](O)C[C@H](O[C@H]3[C@@H](O)C[C@H](O[C@H]4CC[C@@]5(C)[C@H](CC[C@@H]6[C@@H]5C[C@@H](O)[C@]5(C)[C@@H](C7=CC(=O)OC7)CC[C@]65O)C4)O[C@@H]3C)O[C@@H]2C)C[C@H](O)[C@@H]1O | 0.355 µM (active) | 0.116 µM (active)
6 | CC(C)N1CCN(c2ccc(OC[C@H]3CO[C@](Cn4cncn4)(c4ccc(Cl)cc4Cl)O3)cc2)CC1 | inactive | inactive
7 | NS(=O)(=O)c1cc2c(cc1Cl)NC(Cc1ccccc1)NS2(=O)=O (stereo not given) | inactive | inactive
8 | COc1ccccc1N1CCN(CCCC(=O)c2ccc(F)cc2)CC1 | inactive | inactive
9 | CC1(C)[C@H]2CC[C@]1(C)[C@H](O)C2 | inactive | inactive
10 | CC12CCC(C[N+](C)(CCC[N+](C)(C)C)C1)C2(C)C (stereo not given) | inactive | –
11 | O=C(c1cc2ccccc2o1)N1CCN(Cc2ccccc2)CC1 | inactive | inactive
12 | CN1C(C(=O)Nc2ccccn2)C(=O)c2sc(Cl)cc2S1(=O)=O (stereo not given) | inactive | –
13 | CC1=CC(=O)NS(=O)(=O)O1 | inactive | –
14 | CCSc1ccc2c(c1)N(CCCN1CCN(C)CC1)c1ccccc1S2 | inactive | inactive
15 | O=C(CCCN1CCC(C(=O)c2ccc(F)cc2)CC1)c1ccc(F)cc1 | inactive | inactive
16 | Oc1cc(O)cc(O)c1 | inactive | inactive
17 | CN[C@@H]1[C@H](O[C@H]2[C@H](O[C@H]3[C@H](O)[C@@H](O)[C@H](N=C(N)N)[C@@H](O)[C@@H]3N=C(N)N)O[C@@H](C)[C@]2(O)CO)O[C@@H](CO)[C@H](O)[C@H]1O | inactive | inactive
18 | COc1ccc(C(=O)/C(Br)=C\C(=O)O)cc1 | inactive | –
19 | CC[C@H]1OC(=O)C[C@@H](O)[C@H](C)[C@@H](O[C@@H]2O[C@H](C)[C@@H](O[C@H]3C[C@@](C)(O)[C@@H](O)[C@H](C)O3)[C@H](N(C)C)[C@H]2O)[C@@H](CC=O)C[C@@H](C)C(=O)/C=C/C(C)=C/[C@@H]1CO[C@@H]1O[C@H](C)[C@@H](O)[C@@H](OC)[C@H]1OC | inactive | inactive
20 | COc1c(O[C@@H]2O[C@H](CO)[C@@H](O)[C@H](O)[C@H]2O)cc2c(c1OC)-c1ccc(SC)c(=O)cc1[C@@H](NC(C)=O)CC2 | inactive | inactive
21 | O=C(O)/C=C/c1ccccc1 | inactive | –
22 | CO/N=C(\C(=O)N[C@@H]1C(=O)N2C(C(=O)O)=C(C[N+]3(C)CCCC3)CS[C@H]12)c1csc(N)n1 | inactive | inactive
23 | O=C1/C(=C\c2cccs2)CCC/C1=C\c1cccs1 | inactive | inactive
24 | CCOC(=O)C1=C(COCCN)NC(C)=C(C(=O)OC)C1c1ccccc1Cl (stereo not given) | inactive | inactive
25 | CSc1nc2cc(Oc3cccc(Cl)c3Cl)c(Cl)cc2[nH]1 | inactive | –

Row | Structure (SMILES) | Potency [1] | Potency [2]
26 | C=C1[C@H](CO)[C@@H](O)C[C@@H]1n1cnc2c(=O)[nH]c(N)nc21 | inactive | inactive
27 | O=C(CO)[C@@H](O)[C@H](O)[C@@H](O)C(=O)O | inactive | inactive
28 | CCN(CC)CCOc1ccc2nc(N(C)C)sc2c1 | inactive | –
29 | O.O.O.O.O.O.O.O=S(=O)([O-])[O-].[Co+2] | inactive | inactive
30 | c1ccc2c(c1)Sc1ccccc1N2CCN1CCCC1 | inactive | inactive
31 | CC1(O)CCC(C(C)(C)O)CC1 (stereo not given) | inactive | –
32 | CCN(CC)CCOCCOC(=O)C(CC)(CC)c1ccccc1 | inactive | –
33 | C[C@H](CCCC(C)(C)O)[C@H]1CC[C@H]2[C@@H]3CC=C4C[C@@H](O)CC[C@]4(C)[C@H]3CC[C@]12C | inactive | inactive
34 | COC(=O)[C@H]1[C@H]2C[C@@H]3c4[nH]c5cc(OC)ccc5c4CCN3C[C@H]2C[C@H](OC)[C@@H]1OC | inactive | –
35 | CC(C)CCC[C@@H](C)[C@H]1CC(=O)C2=C3CC[C@H]4C[C@@H](O)CC[C@]4(C)[C@H]3CC[C@@]21C | inactive | inactive
36 | CC(=O)c1ccc2c(c1)N(CCCN1CCN(CCO)CC1)c1ccccc1S2 | inactive | inactive
37 | N[C@@H](Cc1cc(I)c(Oc2ccc(O)c(I)c2)c(I)c1)C(=O)O | inactive | inactive
38 | CC(C)NCC(O)COc1ccccc1-n1cccc1 (stereo not given) | inactive | inactive
39 | O=C(O[C@H]1CN2CCC1CC2)N1CCc2ccccc2[C@@H]1c1ccccc1 | inactive | inactive
40 | CNC(=O)OCc1cccc(COC(=O)NC)n1 | inactive | inactive
41 | C=CC[N@@+]12CC[C@@]34c5ccccc5N5/C=C6/[C@H]7C[C@H]8[C@@]9(CC[N@@+]8(CC=C)C/C7=C/CO)c7ccccc7N(/C=C(/[C@@H](C[C@@H]31)/C(=C\CO)C2)[C@H]54)[C@@H]69 | inactive | inactive
42 | CCN(CC)CCCC(C)Nc1cc(/C=C/c2ccccc2Cl)nc2cc(Cl)ccc12 (stereo not given) | inactive | inactive
43 | C=CC[C@@H]1/C=C(\C)C[C@H](C)C[C@H](OC)[C@H]2O[C@@](O)(C(=O)C(=O)N3CCCC[C@H]3C(=O)O[C@H](/C(C)=C/[C@@H]3CC[C@@H](O)[C@H](OC)C3)[C@H](C)[C@@H](O)CC1=O)[C@H](C)C[C@@H]2OC | inactive | inactive
44 | CCCCC[C@H](O)/C=C/[C@H]1[C@H](O)CC(=O)[C@@H]1C/C=C\CCCC(=O)O | inactive | inactive
45 | CCCCCCCCCCCCCCCCOCCOCCOCCOCCOCCOCCOCCOCCOCCOCCOCCOCCOCCOCCOCCOCCOCCOCCOCCOCCO | 35.5 µM (active) | inactive
46 | CCN1C(=O)NC(c2ccccc2)C1=O (stereo not given) | inactive | inactive
47 | CC(C)(C)NC[C@H](O)COc1ccccc1C1CCCC1 | inactive | inactive
48 | CCOC(=O)Oc1c(OC)cc(C(=O)O[C@@H]2C[C@@H]3CN4CCc5c([nH]c6cc(OC)ccc56)[C@H]4C[C@@H]3[C@H](C(=O)OC)[C@H]2OC)cc1OC | inactive | inactive
49 | CN(C)CCC(O)(c1ccccc1)c1ccccc1Cl (stereo not given) | inactive | inactive
50 | CNC(=O)C[C@@H](N)C(=O)N[C@@H](C(=O)N[C@@H]1C(=O)N2[C@@H]1SC(C)(C)[C@@H]2C(=O)O)c1ccc(O)cc1 | inactive | inactive

Row | Structure (SMILES) | Potency [1] | Potency [2]
51 | N=C(N)c1ccc(/C=C/c2ccc(C(=N)N)cc2O)cc1 | inactive | inactive
52 | CC[C@@H](C(=O)[C@@H](C)[C@@H](O)[C@H](C)[C@@H]1O[C@@H]([C@@H](CC)C(=O)O)CC[C@@H]1C)[C@H]1O[C@]2(C=C[C@@H](O)[C@]3(CC[C@@](C)([C@H]4CC[C@](O)(CC)[C@H](C)O4)O3)O2)[C@H](C)C[C@@H]1C | 11.2 µM (active) | inactive
53 | O=[N+]([O-])c1c(Cl)cccc1-c1c[nH]cc1Cl | inactive | inactive
54 | OC[C@H]1O[C@@](CO)(O[C@H]2O[C@H](CO)[C@@H](O)[C@H](O)[C@H]2O)[C@@H](O)[C@@H]1O | inactive | inactive
55 | COc1cc(NCCCC(C)N)c2ncccc2c1 (stereo not given) | inactive | 9.2 µM (active)
56 | CCOc1cc(-c2nccc3cc(OC)c(OC)cc23)cc(OCC)c1OCC | inactive | inactive
57 | C=Cc1c(C)c2cc3nc(cc4[nH]c(cc5nc(cc1[nH]2)C(C)=C5CCC(=O)OC)c(CCC(=O)O)c4C)[C@@]1(C)C3=CC=C(C(=O)OC)[C@H]1C(=O)OC | inactive | inactive
58 | CN(C)CCOc1ccc(/C(=C(/CCCl)c2ccccc2)c2ccccc2)cc1 | inactive | inactive
59 | CCC(=O)c1ccc2c(c1)N(CCCN1CCN(CCO)CC1)c1ccccc1S2 | inactive | inactive
60 | CCOc1ccc(NC(=S)Nc2ccc(OCC)cc2)cc1 | inactive | inactive
61 | CS(=O)(=O)c1ccc([C@@H](O)[C@@H](COC(=O)CN)NC(=O)C(Cl)Cl)cc1 | inactive | inactive
62 | C=O | inactive | inactive
63 | O=c1n(CC2CO2)c(=O)n(CC2CO2)c(=O)n1CC1CO1 (stereo not given) | inactive | inactive
64 | CC(CN1c2ccccc2Sc2cccnc21)N(C)C (stereo not given) | inactive | inactive
65 | FCOC(C(F)(F)F)C(F)(F)F | inactive | inactive
66 | C=C[C@]1(C)C[C@@H](OC(=O)CSCCN(CC)CC)[C@]2(C)[C@H](C)CC[C@]3(CCC(=O)[C@H]32)[C@@H](C)[C@@H]1O | inactive | inactive
67 | CN(C)c1ccc(C(=C2C=CC(=[N+](C)C)C=C2)c2c(O)c(S(=O)(=O)[O-])cc3cc(S(=O)(=O)O)ccc23)cc1 | 14.1 µM (active) | 20.6 µM (active)
68 | CCCc1nc(C(C)(C)O)c(C(=O)OCc2oc(=O)oc2C)n1Cc1ccc(-c2ccccc2-c2nn[nH]n2)cc1 | inactive | inactive
69 | C[C@]12CC[C@@H]3c4ccc(O)cc4CC[C@H]3[C@@H]1CC[C@@H]2OP(=O)(O)O | inactive | inactive
70 | COc1cc(C)c(/C=C/C(C)=C/C=C/C(C)=C/C(=O)O)c(C)c1C | inactive | inactive
71 | C#C[C@]1(O)CC[C@H]2[C@@H]3CCC4=C(CCC(=O)C4)[C@H]3CC[C@@]21C | inactive | inactive
72 | CO[C@H]1C[C@@H]2CC[C@@H](C)[C@@](O)(O2)C(=O)C(=O)N2CCCC[C@H]2C(=O)O[C@H]([C@H](C)C[C@@H]2CC[C@@H](OC(=O)C(C)(CO)CO)[C@H](OC)C2)CC(=O)[C@H](C)/C=C(\C)[C@@H](O)[C@@H](OC)C(=O)[C@H](C)C[C@H](C)/C=C/C=C/C=C/1C | inactive | inactive
73 | CCN(CC)CCC(=O)N1c2ccccc2Sc2ccc(C(F)(F)F)cc21 | inactive | inactive
